Reference: PubChem BioAssay AID2690 (NMMLSC, 2010)
The whole screen tested about 330,000 compounds, of which about 590 (0.18%) were called active.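 The calls were made as follows: active = superoxide response under a set limit, about three screen SD below normal (cut at about 65% in these data); inactive = the rest.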 The sample as a whole holds a higher share of actives than the screen did.

assay: reduction of superoxide in aged yeast, primary screen, HTS (AID 2690);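 also: yeast aged for seven days with compound at 30 °C before DHE staining; 100% = average MFI of all compound-treated wells on the plate with controls excluded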; settings: S. cerevisiae aged cells, superoxide DHE fluorescence; at 10 µM; stronger effect = lower value

Superoxide response (% of plate mean), inactive:
O=C(CCS(=O)(=O)c1ccc2c(c1)NC(=O)CS2)NCc1ccccc1Cl 110%, CCOc1ccc2nc(Cl)c(C3CC(c4ccccc4)=NN3C(=O)c3cccs3)cc2c1 (stereo not given) 75.7%, CCCCNC(=O)C1CCCN(S(=O)(=O)c2ccc(S(=O)(=O)NCC(C)C)cc2)C1 (stereo not given) 102%, CNC(=O)c1cc2c(ccc3ccccc32)oc1=N 90%, O=C(NNC(=O)C1C2CCC(C2)C1C(=O)O)c1ccc(Cl)cc1 (stereo not given) 97.2%, CCC(=O)N(C)C(c1ccccc1Cl)c1nnnn1-c1c(C)cccc1C (stereo not given) 107%, CC(=O)c1ccc(N2CCN(S(=O)(=O)c3ccc4c(c3)CC(=O)N4C)CC2)cc1 97.6%, CCOC(=O)CNc1nc(Cl)nc(Nc2ccccc2)n1 114%, CCc1ccccc1N(CC(=O)NCC1CCCO1)C(=O)CCC(=O)Nc1nccs1 (stereo not given) 88%, Cc1cccc(OCC(=O)OCC(=O)Nc2ccc(Cl)cn2)c1 99.9%, C=C(C)CNC(=O)c1ccc(OC2CCN(C(=O)COC)CC2)cc1 103%, CC(C)Oc1ccc(C(=O)Nc2cc(=O)n(C)c(=O)n2C)cc1 99.9%, Cc1c(C(=O)OCC(=O)N(CCC#N)c2ccccc2)oc2c1ccc1ccccc12 86.3%, O=c1c2cc([N+](=O)[O-])ccc2nc2n1CCC2 108%, Cc1ccc(NC(=O)CSCC(=O)N2CCOCC2)cc1 98.5%, Cc1ccc(S(=O)(=O)NCCC(=O)NC2CCN(Cc3ccccc3)CC2)cc1 93%, Cc1ccccc1N1CCN(C2CCCN(C(=O)c3cn4c(C)cccc4n3)C2)CC1 (stereo not given) 98.9%, Cc1nn(CC(=O)Nc2ccc(F)cc2)c(=O)c2ccccc12 98.5%, CCNC(=S)Nc1cccc(Cl)c1C 97.2%, Cc1cc(F)ccc1S(=O)(=O)Nc1ncnc2scc(-c3ccc(F)cc3)c12 103%, O=C(NC(=S)Nc1ccccc1N1CCCCC1)c1ccc(F)cc1 98.2%, COc1ccc(Nc2nc(NCc3ccco3)nc(N/N=C/c3ccccc3Cl)n2)cc1 99.5%, CN(C)C(=O)c1coc2nc3ccccc3nc12 90.3%, Cc1ccccc1N1CCN(S(=O)(=O)c2ccc3ccccc3c2)CC1 95.3%, O=c1o[nH]c(-c2ccccc2)c1N=Nc1c(F)cccc1Cl 105%, CCCCc1cc(=O)oc2c(C)c(OCC(=O)N3CCC(C(N)=O)CC3)ccc12 81.2%, Cc1cc(NC(=O)CN2C(=O)NC(CCc3ccccc3)C2=O)no1 (stereo not given) 82.4%, Cc1ccc(-n2cnc3ncnc(-c4ccccc4)c32)cc1 108%, Cc1c(NC(=O)c2coc(=O)c(Br)c2)c(=O)n(-c2ccccc2)n1C 96.5%, COc1ccc(C(C)C)cc1S(=O)(=O)Nc1ncn[nH]1 87.8%, N#Cc1cccc(NC(=O)CN2CCCCCC2)c1 94.7%, Clc1ccc2nc(CSc3ccccc3)cn2c1 99.1%, O=C(O)CC/C(=N\NC(=O)c1ccc(F)cc1)c1ccc(Br)cc1 97.4%, COc1ccc2c(c1)OC(O)(C(F)(F)C(F)F)CC2=O (stereo not given) 82.7%, Cc1cc2ncn(CCCCOc3ccccc3)c2cc1C 80.1%, Cc1cc(C)cc(NC(=O)COC(=O)c2cc(C)oc2C)c1 95.1%, CC1(C)CC(=O)C=C(c2cccc3c2Oc2ccccc2S3)C1 109%, Cc1nn(CC(=O)Nc2ccc3c(c2)nc(CN2CCCCC2)n3C)c(=O)c2ccccc12 94.1%, COc1ccc(CCNC(=O)Cc2ccc(C)cc2)cc1OC 102%, Cc1c(NC(=O)CN(C)CC(=O)Nc2ccc(F)c(F)c2F)c(=O)n(-c2ccccc2)n1C 91.2%, Cc1c2cn[nH]c(=O)c2c(C)n1Cc1ccc(F)cc1 86.5%, NS(=O)(=O)c1ccc(NC(=O)/C=C/c2ccccc2Cl)cc1 92.5%, O=C(CCc1ccccc1)Nc1ccc(NC(=O)C2CCCCC2)nc1 91.3%, O=C(Oc1c(-c2ccco2)oc2ccccc2c1=O)c1cccnc1 104%, CN=C(Nc1cccc(S(=O)(=O)N2CCOCC2)c1)c1ccccc1 96.6%, Cc1ccc(-c2nc(CS(=O)CC(=O)NC3CCCC3)c(C)o2)cc1 (stereo not given) 108%, COc1cc(CO)ccc1OCC(=O)Nc1cccc2ccccc12 99.9%, COC(=O)c1ccc(OCC(=O)NC(C)(C)C)cc1 102%, CCN(CC)S(=O)(=O)c1cc([N+](=O)[O-])ccc1NNC(=O)Nc1ccccc1 101%, CCc1cc(-c2n[nH]c(=S)n2CC(C)C)cs1 87.8%, COc1ccc(-n2nnnc2-c2nc3ccccc3s2)cc1 88.6%, COc1cccc(NC(=O)Cn2c3ccc(F)cc3c3nc4n(c(=O)c32)CCS4)c1 82.6%, CN1CCN(CC(=O)C23CC4CC(CC(C4)C2)C3)CC1 101%, COc1ccc(C(CCNCc2ccccc2F)c2ccc(F)cc2)cc1 (stereo not given) 97%, CC1(C(=O)NCCc2c[nH]c3ccccc23)C=CC2(CCCCC2)N1C(=O)c1ccccc1 (stereo not given) 93.9%, O=C(NC1CCC(O)CC1)c1ccc(S(=O)(=O)NCc2ccco2)cc1 (stereo not given) 102%, COc1ccccc1C(=O)N1CCNC(=O)C1CC(=O)Nc1ccc(Cl)cc1 (stereo not given) 103%, CCOc1ccccc1NC(=O)C12CC3CC(C1)CC(c1ccc(C)cc1)(C3)C2 95.5%, CN(C)c1ccc(C=NCCc2ccc(S(N)(=O)=O)cc2)cc1 82.2%, CCn1c2ccccc2c2cc(CC(N)=O)ccc21 105%, Clc1nc(NC2CCCC2)nc(N2CCOCC2)n1 104%, OC(c1nc2ccc(F)cc2[nH]1)C(O)c1nc2ccc(F)cc2[nH]1 (stereo not given) 103%, O=C(NC1CCCC1)C1CC(=O)N(c2ccc(F)cc2)C1 (stereo not given) 96.9%, C[n+]1cc(-c2ccccc2)oc1-c1ccccc1 96.2%, CC(C)(C)NC(=O)c1cccc(NC(=O)Cc2ccc(Br)cc2)c1 91.5%, COc1ccc(C(=O)Nc2ccc(C3(C#N)CCCC3)cc2)cc1OC 87.6%, N=C1C(=O)OCC1c1ccccc1NC(=O)CN1CCCCC1 (stereo not given) 110%, COc1ccc(CNC(=O)C2CC(c3ccc(C(F)(F)F)cc3)=NO2)cc1 (stereo not given) 103%, COc1cc(N2C(=O)c3ccccc3C2=O)c(Cl)cc1C(=O)OCC(=O)N1CCOCC1 106%, COC(=O)c1ccc(NC(=O)CSc2nncc3ccc(OC)c(OC)c23)cc1 119%, O=C(Nc1ccncc1)c1ccc([N+](=O)[O-])cc1Cl 103%, O=S(=O)(N1CCOCC1)N1CCN(c2ccccc2F)CC1 90.5%, O=C(CSc1nc2[nH]c(=O)[nH]c(=O)c2s1)Nc1cccc(F)c1 94.1%, O=C1/C(=C/c2ccc(F)cc2)SC(=S)N1NS(=O)(=O)c1ccccc1 107%, CC(C(=O)N=Nc1c(O)n(C)c2ccc(Br)cc12)n1cnc2ccccc2c1=O (stereo not given) 89.3%, Cn1c(CSCC(=O)Nc2ccccc2)nnc1SCc1ccccc1 118%, O=[N+]([O-])/C(N=Nc1ccccc1)=N\Nc1ccccc1 102%, C/C(N)=C(/C#N)C(=O)COC(=O)C1=NN(c2ccccc2)C(=O)CC1 82.1%, COc1ccc(C2=Nc3cc(C)ccc3OC2)cc1 99.1%, Cc1cccc2c1cnn2C(=O)CCC(=O)NC1CCCCC1 82.7%, COc1ccc(/C=C/CN2CCCC(C(=O)c3cc(F)ccc3F)C2)cc1 (stereo not given) 100%, Cc1c(NC(=O)c2cc(-c3ccc(Br)cc3)on2)c(=O)n(-c2ccccc2)n1C 98.6%, CCc1ccc(-c2nc(SCC(=O)NC3CCCC3)n[nH]2)cc1 109%, CCOC(=O)C1=CN(Cc2ccc(Br)cc2)S(=O)(=O)N(C)C1C (stereo not given) 105%, Cc1cc2c(C)nc(N/N=C/c3ccccc3)nc2o1 97.9%, COc1ccc(OCCCC(=O)OC(C)C(=O)Nc2ccccc2[N+](=O)[O-])cc1 (stereo not given) 95.2%

Superoxide response (% of plate mean), active:
CCCC(C)C(=O)OCC(=O)Nc1c(Br)cc(C)cc1Br (stereo not given) 65.3%, Cc1ccc(-c2nn(C(C)(C)C)c3ncnc(N)c23)cc1 55.4%, Cc1ccc(NC(=O)Cn2nc(C)c3ccccc3c2=O)c(C)c1 54.4%, CNC(=O)c1cccc2nc3ccccc3nc12 47%, CSc1sc(C(=O)NNC(=O)c2ccc(Cl)cc2)c2c1C=CCC2 61.9%, Cc1ccc(-c2nc(CSCC(=O)NC3CCN(Cc4ccccc4)CC3)c(C)o2)cc1 58.7%, Cc1ccc2cccc(S(=O)(=O)N3CCN(c4ccccc4F)CC3)c2n1 61.4%, CC(=O)NC1=NN(C(C)=O)C(C)(CCS(=O)(=O)c2ccc(Cl)c(Cl)c2)S1 (stereo not given) 63.7%, O=C(CSCc1ccccc1)Nc1ccccc1 42.6%
